In PubChem BioAssay AID1445 (SRMLSC, 2008):
Screen size: about 220,000 compounds; about 910 (0.41%) were called active. This is one part of a sample in which actives are shown more often than they occur. Results with a measured potency or affinity are listed apart. Unmarked numbers belong to inactive results.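 How the source made its calls: active means primary inhibition above the hit cutoff, then over 50% inhibition at one or more dose response concentrations (cut at about 23% in these data, passing the limit was not always enough); inconclusive means conflicting primary data, or primary hits not chosen for dose response; inactive means low primary inhibition, or under 50% at every dose.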

These compounds were tested against Aminopeptidase N (Plasmodium falciparum (isolate 3D7)) (UniProt O96935) (assay: malaria alanyl aminopeptidase activity blockers – biochemical, fluorogenic H-Leu-NHMec substrate, 1536-well (AID 1445;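 further: plate controls were DMSO full reaction for no effect and no enzyme background for full effect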)). Conditions: recombinant M1AAP, H-Leu-NHMec fluorogenic kinetic assay; at 30 µM, stronger effect = higher value unless noted.
Sequence of Aminopeptidase N (Plasmodium falciparum (isolate 3D7)) (O96935 whole entry, looked up): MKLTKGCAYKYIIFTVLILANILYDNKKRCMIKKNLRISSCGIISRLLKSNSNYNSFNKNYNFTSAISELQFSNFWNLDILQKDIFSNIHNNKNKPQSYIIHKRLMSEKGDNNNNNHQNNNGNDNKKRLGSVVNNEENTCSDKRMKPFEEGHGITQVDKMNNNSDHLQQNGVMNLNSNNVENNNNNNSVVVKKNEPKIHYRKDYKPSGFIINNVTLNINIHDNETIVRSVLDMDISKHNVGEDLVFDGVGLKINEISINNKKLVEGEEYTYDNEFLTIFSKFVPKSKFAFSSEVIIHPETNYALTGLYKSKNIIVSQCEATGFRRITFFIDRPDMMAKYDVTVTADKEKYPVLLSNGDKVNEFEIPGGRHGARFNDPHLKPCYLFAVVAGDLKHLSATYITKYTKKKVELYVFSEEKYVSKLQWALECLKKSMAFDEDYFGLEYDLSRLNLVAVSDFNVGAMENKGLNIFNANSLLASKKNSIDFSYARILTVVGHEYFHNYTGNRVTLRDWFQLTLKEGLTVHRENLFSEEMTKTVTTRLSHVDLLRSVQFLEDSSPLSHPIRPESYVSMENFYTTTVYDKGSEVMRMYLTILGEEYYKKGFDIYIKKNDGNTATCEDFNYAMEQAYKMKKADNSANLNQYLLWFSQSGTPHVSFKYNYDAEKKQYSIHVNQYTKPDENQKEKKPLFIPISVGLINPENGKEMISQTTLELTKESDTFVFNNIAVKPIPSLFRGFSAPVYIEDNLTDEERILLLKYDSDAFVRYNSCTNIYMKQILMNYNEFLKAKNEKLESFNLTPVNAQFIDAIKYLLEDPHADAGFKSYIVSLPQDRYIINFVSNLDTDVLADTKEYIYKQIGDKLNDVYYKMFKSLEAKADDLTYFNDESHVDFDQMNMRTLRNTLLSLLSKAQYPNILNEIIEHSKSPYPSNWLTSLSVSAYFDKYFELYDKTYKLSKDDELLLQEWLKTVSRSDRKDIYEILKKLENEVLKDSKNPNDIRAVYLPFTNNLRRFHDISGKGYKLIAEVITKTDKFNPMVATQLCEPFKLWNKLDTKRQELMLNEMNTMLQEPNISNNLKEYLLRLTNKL
For `Cn1cccc1/C=C1\SC(=S)N(NC(=O)c2ccccc2Cl)C1=O`, the inhibition was 17.9%.
`CCc1nnc(SCC(=O)N2CCCc3ccccc32)nc1CC` was tested, and the inhibition was 0.48%.
Compound `O=C(Nc1ccc(F)cc1)c1ccccc1S(=O)(=O)c1ccccc1[N+](=O)[O-]` has an inhibition of 10.1%.
`Cc1ccc(NC(=S)NC(=O)/C=C/c2ccco2)c(O)c1` was tested, and the inhibition was 10.8%.
With `COc1ccc(-n2c(COc3cccc4cccnc34)nnc2SCC(=O)O)cc1` the inhibition was -1.59%.
`CCc1cccc(C)c1NC(=O)COC(=O)c1ccc2c(c1)S(=O)(=O)c1ccccc1C2=O` showed an inhibition of 1.58%.
`Cc1nc(N)sc1C(=O)N/N=C/c1ccccc1[N+](=O)[O-]` showed an inhibition of 5.94%.
In the case of `CCSc1nnc(NC(=O)CSc2c(Cl)cccc2Cl)s1`, the inhibition is reported as 4.43%.
With `COc1ccc(NC(=O)C23CC4CC(C2)CC(c2ccccc2)(C4)C3)c(OC)c1` the inhibition was -2.32%.
`Cc1ccc2[nH]c(=O)c(CN(CC3COCCO3)C(=O)Nc3ccccc3C)cc2c1` (configuration not stated) was tested, and the inhibition was 13.8%.
With `CC(C)CSC1=NSC2=NC(=O)/C(=C\c3ccccc3)C(=N)N12` the inhibition was -10%.
`CCc1cccc(CC)c1NC(=S)NCCc1c(C)[nH]c2ccccc12` was tested, and the inhibition was 0.39%.
`CCCCn1c(SCC(=O)Nc2cc(C)on2)nc2ccsc2c1=O` showed an inhibition of 0.46%.
`O=C(COc1ccc(Br)cc1CO)Nc1ccccc1` gave an inhibition of 9.17%.
`O=c1cc(-c2ccccc2)c2cc(Cl)c(O)c(CN3CCOCC3)c2o1` was tested, and the inhibition was 5.98%.
`Cc1ccc2nc(-c3ccc(SCC(=O)N4CCc5ccccc54)nc3)[nH]c2c1` gave an inhibition of 4.65%.
`O=S(=O)(c1ccccc1)N1CCCC1c1cccs1` (configuration not stated) was tested, and the inhibition was 0.58%.
Work on `CCOc1cc(/C=C2\SC(=Nc3ccccc3)N(c3ccccc3)C2=O)ccc1OCC(=O)O` yielded an inhibition of 8.93%.
Compound `CC(=C\c1ccccc1)/C=C1/SC(=S)N(C(C(=O)O)C(C)C)C1=O` (configuration not stated) has an inhibition of 8.4%.
For `CCOC(=O)C1=C(C)N(c2ccc(OC)cc2)C(=O)/C1=C\c1ccc(O)c(OCC)c1`, the inhibition was 4.43%.
Work on `COC(=O)c1ccccc1NC(=O)Cn1cnc2ccc(S(=O)(=O)N3CCC(C)CC3)cc2c1=O` yielded an inhibition of 20.3%.
With `O=C1C2CC=C(Cl)CC2C(=O)N1CCN1CCOCC1` (configuration not stated) the inhibition was 2.4%.
`COc1cc(/C=C/C(=O)O)ccc1OS(=O)(=O)c1ccc(C)cc1` was tested, and the inhibition was 0.48%.
For `COC(=O)C1=C(Nc2ccc(C)cc2)C=C(C)C(C(=O)OC)C1c1ccc(OC)cc1` (configuration not stated), the inhibition was -4%.
In the case of `COCCNC(=S)Nc1ccc(N2CCCCC2)cc1`, the inhibition is reported as 2.09%.
In the case of `COc1ccc(C2/C=C\CN(Cc3ccco3)CC(=O)N2Cc2ccc(F)cc2)cc1` (configuration not stated), the inhibition is reported as 4.94%.
Work on `CNc1oc(-c2cccs2)nc1C#N` yielded an inhibition of 13%.
With `CCOc1ccc(N2CC(=O)N/C2=N\c2nc(C)cc(C)n2)cc1` the inhibition was 0.69%.
For `COc1ccc(-c2nc(SCC(=O)NCc3ccco3)c(-c3ccccc3)[nH]2)cc1OC`, the inhibition was 8.46%.
With `CCOc1cc(N2CCOCC2)c(OCC)cc1NC(=O)c1ccc(S(C)(=O)=O)cc1` the inhibition was 9.02%.
In the case of `CC(=O)N1CCN(c2ccc(NC(=O)C(C)Oc3ccc(Cl)cc3Cl)cc2)CC1` (configuration not stated), the inhibition is reported as 4.51%.
Compound `CCC(=O)N(Cc1ccco1)C1CC(=O)N(c2ccccc2)C1=O` (configuration not stated) has an inhibition of 0.67%.
Compound `Cc1nc(N)sc1C(=O)OCC(C)C` has an inhibition of -4.36%.
`O=C(Nc1nnc(C2CC2)s1)C1CCCO1` (configuration not stated) showed an inhibition of -7.06%.
`COc1ccc(/C=N/NC(=O)CSCC(=O)Nc2ccccc2)cc1` gave an inhibition of 0.01%.
`Nc1c(C(=O)N2CCCCC2)sc(=S)n1-c1ccccc1` was tested, and the inhibition was 0.35%.
`CC1(C)NC(=O)N(CCCCOc2ccccc2[N+](=O)[O-])C1=O` gave an inhibition of 1.49%.
For `O=C(NNC(=S)Nc1ccc(F)cc1)C1[C@H]2CCCC[C@@H]12` (some centres not stated), the inhibition was -16.1%.
With `Cc1cc(NC(=O)CSc2nnc(-c3ccncc3)n2-c2ccccc2)no1` the inhibition was 10.6%.
In the case of `O=C(Nc1nccs1)c1csc2c1CCCC2`, the inhibition is reported as 8.61%.
`CCCCn1c(NS(=O)(=O)c2ccc(C)cc2)c(S(=O)(=O)c2ccccc2)c2nc3ccccc3nc21` gave an inhibition of 11.6%.
With `O=c1oc2cc(O)ccc2c2c1CCCC2` the inhibition was 10.5%.
In the case of `N#Cc1cc2c(nc1Cl)CCCC2`, the inhibition is reported as 3.36%.
`Nc1ccc(-c2nc3cc(N)ccc3s2)cc1` gave an inhibition of 13%.
Work on `CCCCN1CNC(=S)N(CCc2ccccc2)C1` yielded an inhibition of 2.11%.
`NC(=O)CN1C(=O)C2CCCCN2C(=O)c2ccccc21` (configuration not stated) gave an inhibition of -4.54%.
Compound `Cc1nc2ccc(Cl)cc2c(-c2ccccc2F)c1CC(=O)O` has an inhibition of 16.3%.
For `COc1c(O)cc2oc(-c3ccc(O)cc3)cc(=O)c2c1O`, the inhibition was 17.2%.
`COc1ccc(NC(=O)C2CCCN(S(=O)(=O)c3ccc4c(c3)oc(=O)n4C)C2)cc1OC` (configuration not stated) gave an inhibition of 3.43%.
`O=C(NCc1ccccc1)C1CCCN(S(=O)(=O)c2cccc3nonc23)C1` (configuration not stated) gave an inhibition of 34.1%.
For `CCOP(=O)(OCC)/C(C#N)=C/c1cc(OC)ccc1OC`, the inhibition was 1.01%.
For `CCOc1ccc(N(CC(=O)Nc2ccccc2C(=O)NCc2ccco2)S(C)(=O)=O)cc1`, the inhibition was 23.4% (active).
With `Cc1ccc(S(=O)(=O)NC2=NCN(CCN3CCOCC3)CN2)cc1` the inhibition was 2.01%.
In the case of `C=CCNC(=S)/N=c1/scc(C)n1C`, the inhibition is reported as 6.8%.
`COc1ccc(C(=O)Nc2cc(C(=O)NCCc3ccccc3)ccc2Cl)cc1` gave an inhibition of 13.3%.
`CN1C(=O)C(C(=O)NC(C)(C)C)C2c3ccccc3OC13CCCCC23` (configuration not stated) was tested, and the inhibition was 24.3% (active).
Work on `O=c1[nH]c(SCc2ccccc2Cl)nc2c1CCC2` yielded an inhibition of -1.92%.
`CCCCc1ccc(NC(=O)COc2ccc(C(=O)Nc3ccccc3C)cc2)cc1` showed an inhibition of -2.91%.
Compound `Cc1nn2c(N3CCOCC3)c3c(nc2c1-c1ccccc1)CCCC3` has an inhibition of 4.17%.
With `CCN(CC)S(=O)(=O)c1ccc(NC(=O)CC(NC(C)=O)c2ccccc2)cc1` (configuration not stated) the inhibition was -1.24%.
Compound `Cc1ccc(C)c(CS(=O)(=O)c2cn(CC(=O)N3CCC(C)CC3)c3ccccc23)c1` has an inhibition of 9.18%.
For `COC(=O)Cc1c(C)c2ccc(OCC(C)=O)c(C)c2oc1=O`, the inhibition was 14.3%.
`O=C(CN1CCC(NC(=O)c2ccc(F)cc2)CC1)NCc1ccccc1F` gave an inhibition of 31.9%.
Compound `COCCN(C(=O)CSc1nnc(Nc2ccccc2F)s1)c1c(N)n(Cc2ccccc2)c(=O)[nH]c1=O` has an inhibition of 3.95%.
In the case of `O=C(Nc1ccccc1Cl)c1ccc2c(c1)N(Cc1ccc(F)cc1)C(=O)CS2=O` (configuration not stated), the inhibition is reported as 3.24%.
With `COc1ccccc1CNC(=O)CN1CCC(NC(=O)c2ccccc2F)CC1` the inhibition was 8.21%.
For `CCOC(=O)c1ccc(N=c2sc(C(=O)OC)cc(=O)n2Cc2ccc3c(c2)OCO3)cc1`, the inhibition was 4.78%.
`O=c1cnnc(N/N=C/c2ccc3c(c2)OCO3)[nH]1` was tested, and the inhibition was 4.09%.
`CSCCC1C(C#N)=C(N)Oc2n[nH]c(-c3cccs3)c21` (configuration not stated) was tested, and the inhibition was 23.8% (active).
With `O=C(NCc1ccccc1)C1=C[C@H](c2coc3ccccc3c2=O)C[C@H](OCCCCO)O1` the inhibition was 6.04%.
For `Cc1ccc(C)c(NC(=O)c2ccc3c(c2)N(Cc2ccc(F)cc2)C(=O)CS3=O)c1` (configuration not stated), the inhibition was -7.55%.
`O=CN1CCN(C(=O)COc2ccc(Cl)cc2Br)CC1` gave an inhibition of 1.29%.
`COc1ccc(O)c(C(=O)c2cc(C#N)c(=O)n(-c3ccc(Cl)cc3)c2)c1` showed an inhibition of 4.39%.
In the case of `Nc1nonc1-c1nc2ccccc2n1CC(=O)Nc1ccccc1`, the inhibition is reported as 2.57%.
Compound `Cc1oc2c(cc(NS(=O)(=O)c3cccs3)c3ccccc32)c1C(=O)OC(C)C` has an inhibition of 3.76%.
For `COCCCn1c(=N)c(C(=O)NCc2ccc3c(c2)OCO3)cc2c(=O)n3ccccc3nc21`, the inhibition was 4.69%.
With `COc1cccc(C2c3c(-c4ccccc4)n[nH]c3C(=O)N2c2ccc(C(=O)O)cc2)c1` (configuration not stated) the inhibition was 8%.
For `Cc1c(Cl)cccc1N1C(=O)CC(NNC(=O)c2cccnc2)C1=O` (configuration not stated), the inhibition was 8.09%.
`COc1ccc(NC(=O)c2ccccc2F)cc1Cl` showed an inhibition of 5.75%.
`CC1(C)Nc2ccccc2C(=O)N1NS(=O)(=O)c1ccccc1` showed an inhibition of 2.35%.
`COc1cccc(C(C(=O)NC2CCCC2)N(C(=O)c2ccco2)C2CC2)c1OC` (configuration not stated) gave an inhibition of 11%.
In the case of `CC(=O)CSc1nc(-c2cccs2)c(C#N)c(=O)[nH]1`, the inhibition is reported as 7.78%.
In the case of `N=c1c(C(=O)NCc2ccco2)cc2c(=O)n3ccccc3nc2n1CCc1ccccc1`, the inhibition is reported as 9.03%.
Work on `COc1ccc(-c2[nH]c(-c3ccc(C)cc3)nc2SCC(=O)NC2CCCC2)cc1` yielded an inhibition of 1.57%.
`CC(C)(C)NC(=O)COC(=O)c1nsc(Cl)c1Cl` gave an inhibition of 0.52%.
With `O=C(c1ccco1)N1CCN(Cc2cccnc2)CC1` the inhibition was 3.43%.
`Nc1c(N(CCO)C(=O)C2CCCCC2)c(=O)[nH]c(=O)n1Cc1ccccc1` was tested, and the inhibition was 3.34%.
With `CC1=C(C(=O)N2CCN(c3cc(C)ccc3C)CC2)C2(CCC(C)CC2)OC1=O` (configuration not stated) the inhibition was 0.75%.
For `CCc1ccc(S(=O)(=O)Nc2ccc(-c3nc4cccnc4s3)cc2)s1`, the inhibition was 27.2% (active).
`CCOC(=O)c1ccc2[nH]c3c(c2c1)CCCC3O` (configuration not stated) showed an inhibition of 0.31%.
`O=C(CSc1ccc(-c2ccccn2)nn1)c1ccc(F)cc1` showed an inhibition of 1.12%.
With `CC(C(=O)N1CCN(C)CC1)N1C(=O)c2ccccc2C1=O` (configuration not stated) the inhibition was 7.24%.
For `CC(=O)N1C(=O)/C(=C2\SC(=S)N(c3c(C)n(C)n(-c4ccccc4)c3=O)C2=O)c2ccccc21`, the inhibition was 9.72%.
Work on `CCOC(=O)c1ccc(NC(=O)CSc2nccn2C)cc1` yielded an inhibition of 13.7%.
In the case of `O=C(NCc1ccccc1)C12CC3CC(CC(C3)C1)C2`, the inhibition is reported as -3.07%.
`O=C(O)c1cccc(S(=O)(=O)Nc2ccc(O)c(Sc3nc4ccccc4s3)c2)c1` showed an inhibition of 22.2%.
Work on `CC(C)c1ccccc1NC(=O)CNCCc1ccc(C(F)(F)F)cc1` yielded an inhibition of 4.1%.
In the case of `CCn1c(SCC(=O)Nc2ccccc2C)nc2nc3c(cc2c1=O)COC(C)(C)C3`, the inhibition is reported as 13.2%.
In the case of `COc1ccccc1N(C)S(=O)(=O)c1ccc(C(=O)OCC(=O)NCc2ccco2)cc1`, the inhibition is reported as -0.82%.
For `COc1cc(/C=C2\SC(=S)N(Nc3ccccc3)C2=O)cc(OC)c1OC`, the inhibition was 0.45%.
`CC1CCCCN1C(=O)COc1ccc2ccc(=O)oc2c1` (configuration not stated) was tested, and the inhibition was -2.26%.
`CC(c1ccccc1)N1C(=O)c2ccccc2C1O` (configuration not stated) was tested, and the inhibition was 0.46%.
